Experimental data as given in PubChem BioAssay.

Assay: growth of efflux-deficient E. coli DRC39 – strain DRC39, OD650, 24 h, E. coli filamentation inducers, primary screen (AID 1178);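 note: growth measured as culture turbidity by optical density at 650 nm; test concentration not given here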
Settings: E. coli DRC39 acrAB, higher = more signal, called active from +8 up or from −8 down

z-score, inactive:
CC(C)c1ccc(NN2C(C(O)c3ccc4c(c3)OCO4)C=CC3C(=O)N(c4ccccc4)C(=O)C32)cc1 (stereo unspecified) -0.167
CN1C(=O)[C@@]2(CCC(=O)OC(C)(C)C)N=C(c3ccc(OCCCO)cc3)O[C@H]2c2ccccc21 1.2
COC(=O)[C@@]1(Cc2ccc(F)cc2)[C@@H]2C(=CC(=O)[C@H]2CC(=O)C(=O)N(C)C)CN1C(=O)c1ccccc1 -0.0125
O=C(CS)NCCCCCNC(=O)[C@H]1C[C@H]2C(=O)N3CCC[C@H]3C(=O)N2[C@H]1c1cccc(OCCO)c1 -0.201
C=CCOC(=O)[C@H]1[C@@H]2C(=O)O[C@@H](c3ccccc3)[C@@H](c3ccccc3)N2[C@@H](c2ccc(OCCOC(=O)[C@H]3C[C@H]4C(=O)N[C@@H](Cc5ccccc5)C(=O)N4[C@H]3c3ccc(O)cc3)cc2)[C@]12C(=O)Nc1ccccc12 -0.38
COc1ccc([Si](C)(C)[C@@H]2[C@@H](CCO)O[C@]3(C(=O)N(Cc4ccc(NC(C)=O)cc4)c4ccccc43)[C@H]2C)cc1 -0.486
CCCCCN1CC=CC23O[C@@H]4C=CCOC(=O)[C@@H]4[C@H]2C(=O)N(CCCCCCO)[C@@H]3C1=O (stereo partly specified) 0.282
COC(=O)C1(C)C=C2C(=C(c3ccccc3)C(=O)C2C)CN1 (stereo unspecified) -0.632
CC(C)N1CC=CC23O[C@@H]4C=CCCOC(=O)C4[C@H]2C(=O)N(CCCCCCO)[C@@H]3C1=O (stereo partly specified) 0.66
COc1ccc([Si](C)(C)[C@H]2[C@H](CCO)O[C@@]3(C(=O)N(Cc4cccc(NC(=O)[C@H](C)O)c4)c4ccccc43)[C@@H]2C)cc1 1.7
COc1ccc(CCNC(=O)[C@@H]2c3ccccc3C(=O)N(c3ccc(C)cn3)[C@H]2c2ccc(CO)cc2)cc1 0.0636
C=CCNC(=O)[C@H]1[C@@H]2C(=O)O[C@@H](c3ccccc3)[C@@H](c3ccccc3)N2[C@@H](c2ccc(O)cc2)[C@]12C(=O)N(C(=O)OCCOC)c1ccc(C#CC3=CCCCC3)cc12 -0.925
[N-]=[N+]=NCc1ccccc1[C@@H]1OC(c2ccc(OCCCO)cc2)=N[C@]1(Cc1ccccc1)C(=O)N1CCOCC1 0.559
CC(C)C[C@@H]1NC(=O)[C@H]2C[C@@H](C(=O)NCCCCCCN(C)C)[C@@H](c3cccc(OCCO)c3)N2C1=O 0.0442
C=C(/C(=C/C[C@@H](OC(=O)c1ccncc1)c1ccc(OCCO)cc1)c1cnc2ccccc2c1)C(C)C 0.872
CS(=O)(=O)CCOC(=O)C1=CC(CCCO)=CC(c2cccs2)N(Cc2cccc(OC(F)(F)F)c2)C=C1C(=O)OCCS(C)(=O)=O (stereo unspecified) 0.596
COCCCNC(=O)[C@]1(CCC(=O)OC(C)(C)C)N=C(c2ccc(OCCCO)cc2)O[C@@H]1c1ccccc1N=[N+]=[N-] 0.615
Cc1ccc(C2CC=C(C(=O)O)CN2S(=O)(=O)c2ccc(C)cc2)cc1 (stereo unspecified) -0.799
O=C1O[C@@H](c2ccccc2)[C@@H](c2ccccc2)N2[C@@H](c3ccc(OCCO)cc3)[C@]3(C(=O)Nc4ccccc43)[C@@H](C(=O)N3CCN(c4ncccn4)CC3)[C@H]12 0.142
COCCOC(=O)N1C(=O)[C@@]2(c3cc(C#CCNC(N)=O)ccc31)[C@H](c1ccccc1OCCO)N1[C@H](c3ccccc3)[C@H](c3ccccc3)OC(=O)[C@H]1[C@@H]2C(=O)N1CCN(c2ncccn2)CC1 0.924
COCCOC(=O)N1C(=O)[C@@]2(c3cc(C#Cc4ccc(OC)cc4)ccc31)[C@H](C(=O)N1CCN(c3ncccn3)CC1)[C@H]1C(=O)O[C@H](c3ccccc3)[C@H](c3ccccc3)N1[C@@H]2c1ccc(OCCO)cc1 0.178
CN(C)CCCNC(=O)[C@@H]1c2ccccc2C(=O)N(Cc2cc(F)cc(C(F)(F)F)c2)[C@H]1c1ccc(CO)cc1 -0.0392
CCCNC(=O)[C@@H]1c2ccccc2C(=O)N(c2ccc(C)cn2)[C@H]1c1ccc(CO)cc1 0.232
CN1C(=O)C2C=CC(C(O)c3ccc(I)cc3)N(NC(=O)OC(C)(C)C)C2C1=O (stereo unspecified) -0.446
COC(=O)c1c(CC[C@@H](CO)NC(=O)N[C@H](Cc2ccccc2)Cn2cc(-c3ccccc3N)nn2)oc(C(C)=O)c1C(=O)OC 1.18
CCCC=C(CCC)[C@@H](NC(=O)c1ccc(-c2ccccc2)cc1)c1ccc(C(=O)OC)cc1 0.0519
COCC(=C=CC[C@@H](O)c1ccccc1OCCO)CCO 1.63
CC1CC/C=C\[C@H]2OC34C=CCN(C(C)C)C(=O)[C@H]3N(CCCO)C(=O)[C@@H]4C2C(=O)O1 (stereo partly specified) 1.05
Cn1cccc1C(O)C1C=CC2C(=O)NC(=O)C2N1Nc1ccccn1 (stereo unspecified) -0.512
CCCC[C@H]1OB(O)C[C@H]2C1=C(C)C[C@H]1C(=O)N(C)C(=O)[C@H]12 0.506
Cc1ccc(S[C@]2(C(=O)NCC(F)(F)F)CC(=O)N(Cc3ccccc3Cl)[C@@H]2c2ccc(CO)cc2I)cc1 0.357
CC(C)NC(=O)[C@@H]1c2ccccc2C(=O)N(CC23CC4CC(CC(C4)C2)C3)[C@H]1c1ccc(CO)cc1 0.765
CCc1cccc(NC(=O)O[C@H]2[C@H](OC(=O)Nc3ccc4c(c3)OCO4)[C@@H](OC(=O)Nc3ccc4c(c3)OCO4)[C@@H](OC)O[C@@H]2CO)c1 1.57
CC(C)OC(=O)C=C1C[C@@H](c2ccc(C#N)cc2)O[C@@H](c2ccc(C#N)cc2)O1 -0.667
COC(=O)C1=CCC(c2cccc(Cl)c2)O1 (stereo unspecified) -0.0684
CCCC[C@@H](O)C1=C(C)C[C@H]2C(=O)N(Cc3ccccc3)C(=O)[C@H]2[C@H]1CO 0.11
